This passage reports outcome and Potency results from PubChem BioAssay (NCATS).

Where “and” joins values, the source holds several entries; their conditions need not be identical. Equal entries are not always repeated. Records with an inconclusive call do not appear. Calls of active or inactive are those of the source. Calls follow the shape of the dose curve; as a rule, active = well fitted curve in the direction sought with a large enough effect; inconclusive = small, poorly fitted or top-dose-only effect, or another doubt; inactive = no such curve, though single readings can be large; an effect the other way counts as inactive or inconclusive.

A short description of assay [1]: qHTS assay for measurement of the activity of small molecule inhibitors on Zika virus induced Caspase-3 activity in human astrocytoma cells (AID 1224859). A digest of the protocol: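 Percent inhibition of virus-induced caspase-3/7 signal is calculated against uninfected and ZIKV-infected control cells. Cells are SNB-19, infected at 2 FFU/cell for 6 h after 1 h compound exposure.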
(qHTS replaces the single test concentration by a dilution series.)

Assay [2] is described as follows: qHTS assay to identify small molecule inhibitors of chordoma cells - UCH-2 (AID 1259356). Also: series mostly up to about 46 µM.
A short description of assay [3]: P-glycoprotein substrates identified in KB-8-5-11 adenocarcinoma cell line, qHTS therapeutic library screen (AID 1346987). Also: nearly all actives have a fitted effect of over 65% in size. Also: potency is read from the fitted curve at half-maximal effect. A digest of the protocol:
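Compounds are pinned in dose-response onto KB-8-5-11 cells (500 cells/well, colchicine-free medium) and left 72 h at 37 degree C. CellTiter-Glo luminescence then yields AC50 values.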

Assay [4] can be described thus: NS1 protein of Zika virus - qHTS assay to identify small molecule inhibitors in human HEK 293 cells (AID 1347053). Also: nearly all actives have a fitted effect of over 55% in size. Also: potency is read from the fitted curve at half-maximal effect. In outline:
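Read-out is a two-antibody TR-FRET for ZIKV NS1, normalized between uninfected cells and infected cells. Compound added 1 h before MR766 infection at MOI 0.5; human HEK 293 cells incubated 24 h, 37 C.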

Assay [5] can be described thus: qHTS of pediatric cancer cell lines to identify multiple opportunities for drug repurposing: Primary screen for TC32 cells (AID 1347089). Also: nearly all actives have a fitted effect of over 60% in size. Also: potency is read from the fitted curve at half-maximal effect. In outline: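 Luminescent CellTiter-Glo read-out of metabolically active TC32 cells after 48 h compound exposure. Primary: MIPE 11-point, 0.78 nM–46 µM; NPC 8-point, 0.59 nM–46 µM. Confirmatory: 11-point dilutions.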
Assay [6] in a line: qHTS of pediatric cancer cell lines to identify multiple opportunities for drug repurposing: Primary screen for DAOY cells (AID 1347090). Also: nearly all actives have a fitted effect of over 55% in size. Also: potency is read from the fitted curve at half-maximal effect. In outline:
(§1)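 Cell viability, CellTiter-Glo luminescence; 500-1,000 cells/well, 8- or 11-point titration, 48 h compound exposure at 37 degrees C, 5% CO2. Controls: DMSO neutral, bortezomib 2.3 µM final as positive.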

Assay [7] is described as follows: qHTS of pediatric cancer cell lines to identify multiple opportunities for drug repurposing: Primary screen for SJ-GBM2 cells (AID 1347091). Also: potency is read from the fitted curve at half-maximal effect. In outline:
as §1

The nature of assay [8]: qHTS of pediatric cancer cell lines to identify multiple opportunities for drug repurposing: Primary screen for A673 cells (AID 1347092). Also: nearly all actives have a fitted effect of over 45% in size. Also: potency is read from the fitted curve at half-maximal effect. In outline:
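A673 cells (500-1,000 cells/well in growth media) were pre-incubated 5 h at 37 degrees C, then exposed to compounds for 48 h. Viability was read as CellTiter-Glo luminescence; concentration-response curves came directly from the primary screen.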

Assay [9] can be described thus: qHTS of pediatric cancer cell lines to identify multiple opportunities for drug repurposing: Primary screen for BT-37 cells (AID 1347094). Also: potency is read from the fitted curve at half-maximal effect. In outline:
(§2)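 Phenotypic viability qHTS, 48 h compound exposure, CellTiter-Glo luminescence read-out; multi-concentration dosing so that potency and efficacy derive directly from the primary screen's curves.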

A short description of assay [10]: qHTS of pediatric cancer cell lines to identify multiple opportunities for drug repurposing: Primary screen for NB-EBc1 cells (AID 1347095). Also: potency is read from the fitted curve at half-maximal effect. In outline:
as §2

Assay [11] in a line: qHTS of pediatric cancer cell lines to identify multiple opportunities for drug repurposing: Primary screen for SK-N-MC cells (AID 1347093). Also: potency is read from the fitted curve at half-maximal effect. A digest of the protocol:
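Metabolically active cells were quantified by ATP-dependent luminescence (CellTiter-Glo, 15 min at room temperature) following 48 h treatment. Cells had been plated at 500-1,000 per well and settled for 5 h beforehand.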

Regarding `CC1(C)OC[C@@H]2O[C@@]3(C(=O)O)OC(C)(C)O[C@H]3[C@@H]2O1`, the call in assay [1] was inactive. Further, the Potency entry in assay [2], in [3], in assay [4], in assay [5], in [6] and in assay [7] was “inactive” in each case. Moreover, the Potency result in [8], in assay [9] and in assay [10] was “inactive” each time.

`CN1CCN(CCC(=O)N2c3ccccc3Sc3ccc(C(F)(F)F)cc32)CC1`: in assay [1], the result was inactive. For the same compound, the Potency result in assay [2], in assay [5] and in [6] was “inactive” in each case. In addition, the Potency in assay [11] was 29.9 µM (active).

Take `CN(C)C(=O)Nc1ccc(Cl)c(Cl)c1`: the outcome in [1] was inactive. Further, the Potency result in assay [2], in [3], in assay [4], in assay [5], in assay [6] and in assay [7] was “inactive” in each case. The Potency entry in assay [8], in assay [11] and in assay [10] was “inactive” throughout.

Turning to `CN1CCN(C2=Nc3cc(F)ccc3Cc3ccccc32)CC1`, in [1], the call was inactive. For the same compound, the Potency entry in [2], in assay [4], in assay [5], in assay [6], in assay [7] and in assay [8] was “inactive” each time. Further, the Potency result in assay [10] is “inactive”.

Regarding `COP(=O)(OC)OC(c1ccc(Cl)cc1)P(=O)(OC)OC` (centres undefined), the result in assay [1] was inactive. Besides, the Potency entry in [2], in assay [3], in assay [4], in [5], in assay [6] and in assay [7] was “inactive” each time. Besides, the Potency result in assay [8], in [11], in assay [9] and in [10] was “inactive” in each case.

As to `CC(C)Nc1cccnc1N1CCN(C(=O)c2cc3cc(NS(C)(=O)=O)ccc3[nH]2)CC1`, in [1], the compound was called inactive. The Potency result in [2], in assay [3], in [4], in [5], in [6] and in assay [7] was “inactive” throughout. Moreover, the Potency result in [8], in [11], in assay [9] and in assay [10] was “inactive” throughout.

`C=C1c2cccc(O)c2C(O)=C2C(=O)[C@]3(O)C(O)=C(C(N)=O)C(=O)[C@@H](N(C)C)[C@@H]3[C@@H](O)[C@H]12`: the compound was classed as inactive in assay [1]. For the same compound, the Potency result in [2], in [3], in assay [4], in [5], in assay [6] and in assay [7] was “inactive” throughout. The Potency entry in assay [9] and in assay [10] was “inactive” each time.

With `CCCCCCCCCCCCOCCOCCOCCOCCOCCOCCOCCOCCOCCO`, the compound was called inactive in assay [1]. The Potency entry in assay [2] and in assay [4] was “inactive” throughout. The Potency in assay [3] is 3.26 µM (active); in [6] it was 16.8 µM (active); in assay [8], 21.1 µM (active); in [10] it was 21.1 µM (active).

With `CCCCCCCC/C=C\CCCCCCCCN`, the compound was classed as inactive in assay [1]. Further, the Potency result in [2], in [3], in [4], in [5], in assay [6] and in [7] was “inactive” throughout. The Potency entry in assay [8], in assay [9] and in [10] was “inactive” throughout.

As for `CC(=O)Nc1ccc(CC(=O)O)cc1`, in [1], the result was inactive. Further, the Potency result in assay [2], in assay [4], in assay [5], in assay [6], in assay [7] and in assay [8] was “inactive” in each case. Also, the Potency result in assay [11], in [9] and in assay [10] was “inactive” each time.

For the compound `CN(CCCN1c2ccccc2CCc2ccccc21)CC(=O)c1ccc(Cl)cc1`, the compound was called inactive in [1]. Further, the Potency entry in assay [2], in assay [4], in [5], in assay [6], in assay [7] and in [8] was “inactive” throughout. Also, the Potency result in assay [9] and in assay [10] was “inactive” each time.

As to `O=C(CN1CCN(Cc2ccc3c(c2)OCO3)CC1)N1c2ccccc2Sc2ccccc21`, the compound was classed as inactive in [1]. Further, the Potency result in [2], in [4], in assay [5], in assay [6], in [7] and in assay [8] was “inactive” throughout. Further, the Potency entry in assay [11], in assay [9] and in [10] was “inactive” throughout.

On to `CCOC(=O)[C@@](C)(N)Cc1ccc(O)c(O)c1`, for which the outcome in assay [1] was inactive. Also, the Potency entry in [2], in assay [3], in [4], in assay [7], in [9] and in assay [10] was “inactive” each time. Further, the Potency in assay [5] was 21 µM (active).

For the compound `CCCCNC(=O)NS(=O)(=O)c1ccc(N)cc1`, the call in assay [1] was inactive. In addition, the Potency result in assay [2], in [4], in assay [5], in assay [6], in [7] and in assay [8] was “inactive” each time. Besides, the Potency result in assay [11], in assay [9] and in assay [10] was “inactive” throughout.

As for `Nc1nc(Cl)nc2c1ncn2[C@@H]1O[C@H](CO)[C@@H](O)[C@@H]1F`, the call in [1] was inactive. Besides, the Potency entry in assay [2] was “inactive”. For the same compound, the Potency in [4] is 4.47 µM (active); in assay [5], 0.264 µM (active); in [6], 0.422 µM (active); in assay [7] it was 0.0266 µM (active); in assay [8], 0.422 µM (active); in assay [9], 0.309 µM (active). In addition, the Potency in [10] was 0.211 µM (active).

For the compound `CCCCCCCCCCCCSCCOCCO`, the compound was called inactive in assay [1]. The Potency entry in assay [2], in assay [3], in assay [4], in [5], in assay [6] and in assay [7] was “inactive” throughout. In addition, the Potency result in [8], in assay [9] and in assay [10] was “inactive” each time.

Turning to `COc1cc(C(=O)NCc2ccc(OCCN(C)C)cc2)cc(OC)c1OC`, in [1], the compound was called inactive. The Potency entry in assay [2], in [3], in assay [4], in [5], in [6] and in assay [7] was “inactive” each time. In addition, the Potency entry in [8], in assay [11], in assay [9] and in [10] was “inactive” each time.

As for `Nc1ccc(C(=O)NCC(=O)O)cc1`, the outcome in assay [1] was inactive. In addition, the Potency entry in [2], in assay [3], in [4], in [5], in assay [6] and in [7] was “inactive” throughout. Also, the Potency entry in [8], in assay [9] and in [10] was “inactive” throughout.

In the case of `CC(=O)O[C@H]1C[C@@H]2CC[C@@H]3[C@H](CC[C@@]4(C)[C@H]3C[C@H]([N+]3(C)CCCCC3)[C@@H]4OC(C)=O)[C@@]2(C)C[C@@H]1N1CCCCC1`, the compound was classed as inactive in assay [1]. Also, the Potency entry in assay [2], in assay [4], in assay [5], in [6], in assay [7] and in assay [8] was “inactive” throughout. The Potency result in assay [9] and in [10] was “inactive” throughout.

Take `CN(C)CCOC(c1ccc(Cl)cc1)c1ccccn1` (centres undefined): the compound was called inactive in assay [1]. For the same compound, the Potency result in assay [2], in assay [4], in assay [5], in [6], in [7] and in assay [8] was “inactive” each time. In addition, the Potency result in assay [11], in assay [9] and in assay [10] was “inactive” each time.

For the compound `CC[C@]12CCCN3CCc4c(n(c5ccccc45)C(=O)C1)[C@@H]32`, the result in [1] was inactive. The Potency result in assay [2] and in assay [4] was “inactive” in each case. For the same compound, the Potency in assay [3] is 5.56 µM (active) and 5.8 µM (active); in assay [7], 5.96 µM (active); in assay [11] it was 5.96 µM (active); in [10], 1.88 µM (active).

Consider `CCOC(=O)C(C#N)=C(c1ccccc1)c1ccccc1`, for which, in assay [1], the compound was classed as inactive. Further, the Potency result in assay [2], in [4], in [5], in assay [6], in assay [7] and in assay [8] was “inactive” throughout. Moreover, the Potency result in [11], in [9] and in [10] was “inactive” each time.
